Results reported in PubChem BioAssay (NCI).
The panel holds about 83,000 compounds, 20% with a hit somewhere; the sample as a whole holds those more often.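 Each cell line was grown in a 96-well plate and treated with one concentration of compound for 48 hours. Values below 10 were considered active.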 Calls of active or inactive are those of the source.

What was measured:
Assay in all cases: NCI-60 one-dose screen, 48 h (100 = growth as untreated, 0 = no growth, -100 = all killed)
Conditions in all cases: 10 µM
NCI-H23 lung = system: NCI-H23 lung
NCI-H522 lung = system: NCI-H522 lung
MALME-3M melanoma = system: MALME-3M melanoma
MDA-MB-231 breast = system: MDA-MB-231 breast
M14 melanoma = system: M14 melanoma
SK-MEL-5 melanoma = system: SK-MEL-5 melanoma
UACC-62 melanoma = system: UACC-62 melanoma
LOX IMVI melanoma = system: LOX IMVI melanoma
SK-MEL-28 melanoma = system: SK-MEL-28 melanoma
SR leukemia = system: SR leukemia
OVCAR-8 ovarian = system: OVCAR-8 ovarian
OVCAR-5 ovarian = system: OVCAR-5 ovarian
OVCAR-4 ovarian = system: OVCAR-4 ovarian
SK-OV-3 ovarian = system: SK-OV-3 ovarian
IGROV1 ovarian = system: IGROV1 ovarian
HS 578T breast = system: HS 578T breast
NCI/ADR-RES ovarian = system: NCI/ADR-RES ovarian
T-47D breast = system: T-47D breast
SW-620 colon = system: SW-620 colon
MCF7 breast = system: MCF7 breast

Measured: growth

CC1=C(CN(O)C(N)=O)C2=C(C)C3(CC3)[C@@](C)(O)C(=O)C2=C1
active: NCI-H23 lung -28.5% | NCI-H522 lung 0.934% | MALME-3M melanoma -39.2% | MDA-MB-231 breast 6.59% | M14 melanoma -63% | SK-MEL-5 melanoma -61.6% | UACC-62 melanoma -19.7% | LOX IMVI melanoma -27.6% | SK-MEL-28 melanoma -33% | OVCAR-8 ovarian 1.75% | OVCAR-4 ovarian -0.96% | SK-OV-3 ovarian -16.3% | HS 578T breast -16.8% | NCI/ADR-RES ovarian -5.11% | T-47D breast -3.77% | MCF7 breast 9.79%
inactive: SR leukemia 67.6% | OVCAR-5 ovarian 17.5% | IGROV1 ovarian 11.1% | SW-620 colon 86%

CC1=C(CN(O)C(N)=O)C2=C(C)C3(CC3)[C@](C)(O)C(=O)C2=C1
active: NCI-H522 lung -7.03% | MALME-3M melanoma 2.97% | M14 melanoma -55.4% | SK-MEL-28 melanoma -28.4% | SR leukemia -4.72% | OVCAR-8 ovarian 6.82% | T-47D breast 6.89% | SW-620 colon 8.93% | MCF7 breast 3.76%
inactive: NCI-H23 lung 10.7% | MDA-MB-231 breast 12.4% | SK-MEL-5 melanoma 85.8% | UACC-62 melanoma 14.4% | LOX IMVI melanoma 56% | OVCAR-5 ovarian 10.3% | OVCAR-4 ovarian 13.7% | SK-OV-3 ovarian 14.7% | IGROV1 ovarian 29% | HS 578T breast 33.7% | NCI/ADR-RES ovarian 15.9%

COc1cccc2c1cc([N+](=O)[O-])c1c(C(=O)O)cc3c(c12)OCO3
inactive: NCI-H23 lung 102% | NCI-H522 lung 95.9% | MALME-3M melanoma 95.9% | MDA-MB-231 breast 106% | M14 melanoma 103% | SK-MEL-5 melanoma 102% | UACC-62 melanoma 103% | LOX IMVI melanoma 100% | SK-MEL-28 melanoma 112% | SR leukemia 106% | OVCAR-8 ovarian 102% | OVCAR-5 ovarian 106% | OVCAR-4 ovarian 108% | SK-OV-3 ovarian 113% | IGROV1 ovarian 106% | HS 578T breast 105% | NCI/ADR-RES ovarian 107% | T-47D breast 95.8% | SW-620 colon 101% | MCF7 breast 94.9%
